Test results published in PubChem BioAssay AID1159580 (chemical genetic matrix, 2015).
Out of some 5,500 compounds screened, about 2,000 (36%) were called active. Another 18% or so got no clear call; they are omitted. Cut-off read from the data, not from the text of the source: active = normalized growth mostly below about 0.91 (no sharp cut-off); inconclusive = no clear call, values can overlap the other calls; inactive = mostly above about 0.92. The list shows a part of the results.

Test: chemical genetic growth profiling, strain panel (AID 1159580);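 note: tested at 20 µM; growth read once vehicle control cultures reached saturation at 30 °C; 1 = growth at the plate median or of vehicle wells; lower values mean less growth of the strain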
Conditions: growth OD
[1] = S. cerevisiae deletion strains, locus YAL013W, strain DEP1, hits give low values
[2] = S. cerevisiae deletion strains, locus YBR229C, strain ROT2, hits give low values
[3] = S. cerevisiae deletion strains, locus YDL101C, strain DUN1, hits give low values
[4] = S. cerevisiae deletion strains, locus YDL134C, strain PPH21, hits give low values
[5] = S. cerevisiae deletion strains, locus YDR150W, strain NUM1, hits give low values
[6] = S. cerevisiae deletion strains, locus YEL061C, strain CIN8, hits give low values
[7] = S. cerevisiae deletion strains, locus YGR078C, strain PAC10, hits give low values
[8] = S. cerevisiae deletion strains, locus YGR229C, strain SMI1, hits give low values
[9] = S. cerevisiae deletion strains, locus YHR030C, strain SLT2, hits give low values
[10] = S. cerevisiae deletion strains, locus YHR087W, strain rtc3, hits give low values
[11] = S. cerevisiae deletion strains, locus YJR043C, strain POL32, hits give low values
[12] = S. cerevisiae deletion strains, locus YJR075W, strain HOC1, hits give low values
[13] = S. cerevisiae deletion strains, locus YLR039C, strain RIC1, hits give low values
[14] = S. cerevisiae deletion strains, locus YLR058C, strain SHM2 (second series), hits give low values
[15] = S. cerevisiae deletion strains, locus YLR085C, strain ARP6, hits give low values
[16] = S. cerevisiae deletion strains, locus YLR262C, strain YPT6, hits give low values
[17] = S. cerevisiae deletion strains, locus YML094W, strain GIM5, hits give low values
[18] = S. cerevisiae deletion strains, locus YMR219W, strain ESC1, hits give low values
[19] = S. cerevisiae deletion strains, locus YMR263W, strain SAP30, hits give low values
[20] = S. cerevisiae deletion strains, locus YNL153C, strain GIM3, hits give low values
[21] = S. cerevisiae deletion strains, locus YNL298W, strain CLA4 (second series), hits give low values
[22] = S. cerevisiae deletion strains, locus YNL322C, strain KRE1, hits give low values
[23] = S. cerevisiae deletion strains, locus YNR030W, strain Alg12, hits give low values
[24] = S. cerevisiae deletion strains, locus YPL055C, strain LGE1, hits give low values
[25] = S. cerevisiae deletion strains, locus YPL241C, strain CIN2, hits give low values
[26] = S. cerevisiae deletion strains, locus YPR135W, strain CTF4, hits give low values

Measured: normalized growth

CCN1CN=C(SCc2ccc(C)cc2)NC1
inactive: [1] 0.986 | [2] 0.992 | [3] 0.991 | [4] 1 | [5] 0.932 | [6] 0.997 | [7] 0.983 | [8] 1 | [9] 0.915 | [10] 0.968 | [11] 0.976 | [12] 0.986 | [13] 0.977 | [14] 0.977 | [15] 0.997 | [16] 0.974 | [17] 0.998 | [18] 0.994 | [19] 0.974 | S. cerevisiae deletion strains, locus YMR307W, strain GAS1, hits give low values 1.05 | [20] 0.98 | [21] 0.975 | [22] 0.994 | [23] 0.986 | [24] 0.947 | [25] 0.978 | [26] 0.904

COc1cc(NC(=O)NS(=O)(=O)c2ccc(C)cc2)cc(C(F)(F)F)c1
inactive: [1] 0.991 | [2] 0.995 | S. cerevisiae deletion strains, locus YCL061C, strain MRC1, hits give low values 0.987 | [3] 0.99 | [4] 1 | [5] 0.91 | [6] 1.02 | [7] 0.995 | [8] 0.996 | [9] 1.1 | [10] 0.994 | [11] 0.998 | [12] 0.965 | [13] 0.925 | [14] 0.999 | [15] 1.05 | [16] 0.907 | [17] 1.01 | [18] 0.997 | [19] 1 | [20] 0.995 | [21] 1.03 | [22] 0.986 | [23] 1.03 | S. cerevisiae deletion strains, locus YOL006C, strain TOP1, hits give low values 1.06 | [24] 0.966 | [25] 1.11 | [26] 1.02 | S. cerevisiae strains, strain wild type, hits give low values 1
